Hits are enriched below; roughly 21% of the tested compounds scored in any of these assays.
Pf growth 48h: P. falciparum growth inhibition at 48 hours (one generation) | P. falciparum luciferase growth in erythrocytes, 48 h | Potency, µM (titrated, usually from 28.7 µM), usual class: inhibitors | 310,000 compounds, 5.9% hits | AID 504832
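In quantitative HTS format, infected erythrocytes bearing luciferase-reporter parasites were treated for a single generation at 37 C. Luminescence after adding detection reagent served as the growth measure.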
CHX counter: counter-screen hit for Shiga toxin inhibitors, cycloheximide; cell reporter, cycloheximide protein synthesis inhibition counterscreen; max response, %; 300,000 compounds, 12% hits; AID 2314; in the data active = max response mostly above about 13%, no sharp cut-off; inactive = mostly below about 14%; also: read at 38.3 µM for the half of the compounds with a filed dose
SARS PLpro yeast: inhibitors of SARS-CoV papain-like protease in yeast; S. cerevisiae expressing SARS-CoV PLpro, growth rescue; Potency, µM (titrated, usually from 32.9 µM), actives largely listed as activators; 330,000 compounds, 0.19% hits; calls by dose curve; also: nearly all actives have a fitted effect of over 55% in size
NS1 function inh: influenza NS1 inhibition. Potency, µM (doses to about 46.1 µM). 270,000 compounds, 0.4% hits. AID 2326; calls by dose curve; also: actives are rising curves; nearly all actives have a fitted effect of over 50% in size
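In this qHTS, NS1 from influenza A is expressed in budding yeast, where it slows growth. Cells are switched from glucose to 2% galactose medium (pH 6.0, -URA), treated with compound, and growth recovery is read at OD600.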
Pf growth 96h: P. falciparum growth inhibition at 96 hour, primary screen for plastid delayed-death inhibitors. Potency, µM (top dose mostly 28.7 µM), usual class: inhibitors. 320,000 compounds, 6.9% hits. P. falciparum luciferase reporter growth, 96 h. AID 504834
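P. falciparum expressing integrated firefly luciferase, in erythrocytes at 2% hematocrit, 0.05% parasitemia, incubated with compounds 96 h at 37 C, 5% CO2. Growth inhibition read as loss of luminescence; two-generation exposure targets delayed-death apicoplast inhibitors.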
Shiga toxin inh: blocks Shiga toxin action in Vero cells; 290,000 compounds, 9.2% hits; inhibition, % at 38.7 µM; Vero cells, Shiga toxin protein synthesis inhibition reporter; in the data active = inhibition mostly above about 28%, no sharp cut-off; inactive = mostly below about 43%
A number is an active result; [ ] = another dose, or the depositor's remark. Unless noted, calls follow the shape of the dose curve; as a rule, active = well fitted inhibition curve with a large enough effect; inconclusive = small, poorly fitted or top-dose-only effect, or another doubt; inactive = no such curve, though single readings can be large or run the other way.

CC(C)(C)Nc1nc(NC(C)(C)C)nc(-n2ccnc2)n1 was read as Pf growth 48h 1.3µM, CHX counter inactive, SARS PLpro yeast inactive, NS1 function inh inactive, Pf growth 96h inconclusive and Shiga toxin inh inactive.
For CCN1CCN(c2ccc(S(=O)(=O)N3CCCCC3)cc2NC(=O)COc2ccc(Cl)cc2)CC1 the results were Pf growth 48h 8.3µM and Pf growth 96h inconclusive.
For O=C(Nc1nc2cc3c(cc2s1)OCO3)C1CC1 the results were Pf growth 48h inactive, CHX counter 24, SARS PLpro yeast inactive, NS1 function inh inactive, Pf growth 96h inactive and Shiga toxin inh 81.
For COc1cc(Cl)ccc1OCc1cc(C(=O)N2C[C@@H]3CCC[C@H]2C3)no1 the results were Pf growth 48h inactive, CHX counter 60, SARS PLpro yeast inactive, NS1 function inh inactive, Pf growth 96h inactive and Shiga toxin inh 145.
`COc1cc2[nH]c(=S)nc(NCc3ccccn3)c2cc1OC` gave Pf growth 48h inconclusive, CHX counter inactive, SARS PLpro yeast inactive, Pf growth 96h inconclusive and Shiga toxin inh inactive.
Screening Cc1ccc(OCc2n[nH]c(=S)n2-c2ccc(Br)cc2)cc1 returned Pf growth 48h inconclusive, CHX counter inactive, SARS PLpro yeast inactive and Pf growth 96h inactive.
CCN(C(=O)c1cc2c(=O)n3ccccc3nc2n1C)C1CCCCC1 was read as Pf growth 48h inactive, CHX counter 37, SARS PLpro yeast inactive, NS1 function inh inactive, Pf growth 96h inactive and Shiga toxin inh 61.
Screening O=C(COC(=O)C1C2CC3OC(=O)C1C3C2)Nc1ccccc1 (stereo not given) returned Pf growth 48h inactive, CHX counter 16.2, SARS PLpro yeast inactive, NS1 function inh inactive, Pf growth 96h inconclusive and Shiga toxin inh inactive.
Screening CC1CC(C)CN(C(C)C(=O)Nc2cc(S(=O)(=O)N3CCCCC3)ccc2Cl)C1 (stereo not given) returned SARS PLpro yeast inactive.
CCC(=O)Nc1c(C(=O)Nc2cccc(OC)c2)oc2ccccc12 was read as Pf growth 48h inactive, CHX counter 18, SARS PLpro yeast inactive, NS1 function inh inactive, Pf growth 96h inactive and Shiga toxin inh inactive.
For O=[N+]([O-])c1ccc(OCCO)nc1 the results were Pf growth 48h inactive, CHX counter inactive, SARS PLpro yeast inactive, NS1 function inh inactive, Pf growth 96h inactive and Shiga toxin inh inactive.
`CCCCn1c(N2CCC(Cc3ccccc3)CC2)nc2c1c(=O)[nH]c(=O)n2C` gave Pf growth 48h 9.3µM, CHX counter inactive, SARS PLpro yeast inactive, NS1 function inh inactive, Pf growth 96h inconclusive and Shiga toxin inh inactive.
CC(C)(C)n1nnnc1C(c1ccc(Cl)cc1)N(Cc1cccnc1)Cc1ccco1 (stereo not given) was read as Pf growth 48h inconclusive, CHX counter inactive, SARS PLpro yeast inactive, NS1 function inh inactive, Pf growth 96h inactive and Shiga toxin inh inactive.
`Cc1ccc(C2CC(c3cccs3)=NN2C(=O)CSC2=NN3CCCC(=O)N=C3S2)cc1` (stereo not given) gave Pf growth 48h 9.3µM, CHX counter inactive, SARS PLpro yeast inactive, NS1 function inh inactive, Pf growth 96h 1µM and Shiga toxin inh inactive.
Screening Cc1oc(-c2ccccc2Cl)nc1CS(=O)(=O)CC(=O)N1CCOCC1 returned Pf growth 48h inactive, CHX counter inactive, SARS PLpro yeast inactive, NS1 function inh inactive, Pf growth 96h inactive and Shiga toxin inh inactive.
For S=C1CCC(c2ccc(Br)cc2)=NN1c1ccccc1 the results were Pf growth 48h inconclusive, CHX counter inactive, SARS PLpro yeast inactive, NS1 function inh inactive, Pf growth 96h inactive and Shiga toxin inh inactive.
For CN(CC(=O)O/N=C(\N)c1ccc(Br)cc1)S(=O)(=O)c1ccccc1 the results were Pf growth 48h inactive, CHX counter inactive, SARS PLpro yeast inactive, NS1 function inh inactive, Pf growth 96h inactive and Shiga toxin inh inactive.
COc1cccc(N=CC2=C(O)CCCC2=O)c1 was read as Pf growth 48h inactive, CHX counter 30, SARS PLpro yeast inactive, Pf growth 96h inactive and Shiga toxin inh inactive.
`CC1CCCN(C(=O)C(C)Sc2nc(-c3ccccc3)cc(C(F)(F)F)n2)C1` (stereo not given) gave Pf growth 48h 2.6µM, CHX counter inactive, SARS PLpro yeast inactive, NS1 function inh inactive and Shiga toxin inh inactive.
`CCCCC(=O)NC(c1cccc([N+](=O)[O-])c1)c1c(OC(C)=O)ccc2ccccc12` (stereo not given) gave Pf growth 48h 0.83µM, CHX counter 17, SARS PLpro yeast inactive, NS1 function inh inactive, Pf growth 96h inactive and Shiga toxin inh inactive.
`O=C(Nc1ccc(-c2nc3ccc(NC(=O)c4cccs4)cc3[nH]2)cc1)c1cccs1` gave Pf growth 48h 2.62µM, CHX counter inactive, SARS PLpro yeast inactive, NS1 function inh inactive and Shiga toxin inh inactive.
For COc1cc(/C=N/NC(=O)C(=O)N2CCCCCC2)ccc1O the results were Pf growth 48h inconclusive, CHX counter inactive, SARS PLpro yeast inactive, NS1 function inh inactive, Pf growth 96h inactive and Shiga toxin inh inactive.
Screening Cc1ccc(-c2nnn(C/C(N)=N/O)n2)cc1 returned Pf growth 48h inconclusive, CHX counter inactive, SARS PLpro yeast inactive, NS1 function inh inactive, Pf growth 96h inconclusive and Shiga toxin inh inactive.
Screening O=C(O)c1cc(N=Cc2ccccc2O)cc(C(=O)O)c1 returned NS1 function inh inactive.
Screening O=C(CCNC(=O)c1ccco1)Nc1nc2ccccc2s1 returned Pf growth 48h inactive, SARS PLpro yeast inactive and Pf growth 96h inactive.
`CCc1ccc(-c2nc(CS(=O)CC(=O)NCc3ccccc3)c(C)o2)cc1` (stereo not given) gave Pf growth 48h inactive, CHX counter inactive, SARS PLpro yeast inactive, NS1 function inh inactive, Pf growth 96h inactive and Shiga toxin inh inactive.
Screening COCCn1nnnc1C(c1cccs1)N1CCN(c2nc3ccccc3s2)CC1 (stereo not given) returned Pf growth 48h inconclusive, CHX counter inactive, SARS PLpro yeast inactive, NS1 function inh inactive, Pf growth 96h inconclusive and Shiga toxin inh inactive.
`Cc1nn(C(C)C(=O)NC2CCCCC2)c(=O)c2nn(-c3ccccc3)c(C)c12` (stereo not given) gave Pf growth 48h inactive, CHX counter inactive, SARS PLpro yeast inactive, NS1 function inh inactive, Pf growth 96h 11.7µM and Shiga toxin inh inactive.
`CC(=O)Nc1ccc(S(=O)(=O)N2c3ccccc3NC(=O)CC2C)c(Cl)c1` (stereo not given) gave Pf growth 48h 2.1µM, CHX counter inactive, SARS PLpro yeast inactive, NS1 function inh inactive, Pf growth 96h inactive and Shiga toxin inh inactive.
Screening O=C(Nc1ccc(Cl)c(S(=O)(=O)N2CCOCC2)c1)c1cccs1 returned SARS PLpro yeast inactive.
For Oc1ccc(Br)cc1-c1cc(-c2ccccc2F)[nH]n1 the results were Pf growth 48h 9.3µM, CHX counter 64, SARS PLpro yeast inactive, NS1 function inh inactive, Pf growth 96h inactive[5.75 µM] and Shiga toxin inh 77.
For O=C(Nc1ccccc1)OCCOc1ccc(Br)cc1 the results were Pf growth 48h inactive, CHX counter inactive, SARS PLpro yeast inactive, NS1 function inh inactive, Pf growth 96h inactive and Shiga toxin inh inactive.
For COc1ccc(C2C=C(C)Nc3nc4ccccc4n32)cc1 (stereo not given) the results were Pf growth 48h inactive, CHX counter 43, SARS PLpro yeast inactive, Pf growth 96h inactive and Shiga toxin inh 111.
